Measurements as given in PubChem BioAssay (EPA / NIEHS).
Where a structure was tested more than once in an assay, its records may differ in their call. Active and inactive are the calls of the source. How the source made its calls: active means hit-call score of the fitted dose curve at least 0.9, where 1 is the maximum; inactive means score below 0.9.

read-out: Tissue plasminogen activator (tPA), PLAT (gene 5327); test: BSK_BE3C_tPA: BioMAP Diversity Plus: BE3C Assay for Tissue plasminogen activator (tPA) Biomarker Activity (AID 2283041); details: primary human bronchial epithelial cells; actives raise or lower the signal;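 on outcome: tPA level quantified by ELISA one day after compound addition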
Method: BSK_BE3C is a cell-based, multiplexed-readout assay that uses bronchial epithelial cell, a human lung primary cell, with measurements taken at 24 hours after chemical dosing in a 96-well plate.BSK_BE3C_tPA is an assay component measured in the BSK_BE3C assay. It measures tPA antibody related to regulation of gene expression using ELISA technology.Data from the assay component BSK_BE3C_tPA was analyzed into 1 assay endpoint. This assay endpoint, BSK_BE3C_tPA, was analyzed with bidirectional fitting relative to DMSO as the negative control and baseline of activity. Using a type of binding reporter, gain or loss-of-signal activity can be used to understand changes in the signaling as they relate to the gene PLAT. Furthermore, this assay endpoint can be referred to as a primary readout, because this assay has produced multiple assay endpoints where this one serves a signaling function. To generalize the intended target to other relatable targets, this assay endpoint is annotated to the protease intended target family, where the subfamily is serine protease.
The levels of cell surface (or secreted, indicated by the prefix "s") biomarker endpoints were measured by ELISA. Overt cytotoxicity to cells in confluent adherent cultures (all systems other than the BT system) was assessed by measuring total protein levels using sulforhodamine B (SRB) staining in parallel cultures at the time of biomarker measurements, indicated as SRB endpoints. For proliferation assays for adherent cell types, individual cell types are cultured at sub-confluence and relative cell numbers quantified by SRB staining at time points optimized for each system (48 h: 3C and CASM3C systems; 72 h: BT and HDF3CGF systems; 96 h: SAg system). SRB was performed by staining cells with 0.1% SRB after fixation with 10% TCA and reading wells at 560 nm.Viability and proliferation of PBMC (T cells) was quantified by Alamar Blue reduction for the SAg and BT systems. For PBMC viability (referred to as PBMC Cytotoxicity within the assay endpoint names), cells were plated (75,000/well in a 96-well plate) and then chemical samples added for 1 h before addition of activators, SEB and TSST-1 (20 ng/mL final concentration each). Cells were incubated for 90 h. Then, Alamar Blue (20 uL/well) (Invitrogen, Cat DAL1100) was added for 6 h, and the plates were read with a fluorescence microplate reader at 546/580 nm (excitation/emission). For PBMC proliferation, cells were plated and activated as above but incubated for only 16 h prior to addition of Alamar Blue. Plates were read after 6 h.

Row | SMILES | outcome | AC50
1 | CCOC(=O)c1ccc(O)cc1 | inactive | 
2 | S=C(S)NCCNC(=S)S.[Mn+2].[S-]C([S-])=NCCN=C([S-])[S-].[Zn+2] | inactive | 
3 | COC(=O)c1cccc(C)c1S(=O)(=O)NC(=O)Nc1nc(OCC(F)(F)F)nc(N(C)C)n1 | inactive | 
4 | CN(C)C(=O)Nc1ccc(Cl)c(Cl)c1 | inactive | 
5 | CCCCC(CC)COC(=O)c1ccccc1C(=O)O (stereo not given) | inactive | 
6 | COC(=O)CSc1cc(N=c2sc(=O)n3n2CCCC3)c(F)cc1Cl |  | 0.79 µM (active)
7 | CCCCOC(=O)[C@@H](C)Oc1ccc(Oc2ccc(C(F)(F)F)cn2)cc1 | inactive | 
8 | CCOC(=O)[C@H](C)Oc1ccc(Oc2nc3ccc(Cl)cc3o2)cc1 | inactive | 
9 | CC(C)(c1ccc(O)cc1)c1ccc(O)cc1 | inactive | 8.08 µM (active)
10 | CCCN(CCC)C(=O)SCC | inactive | 
11 | CCN(CC)C(=O)c1cccc(C)c1 | inactive | 
12 | CCC(C)OC(=O)N1CCCCC1CCO (stereo not given) | inactive | 
13 | CCCCOC(=O)C(C)Oc1ccc(Oc2ccc(C(F)(F)F)cn2)cc1 (stereo not given) | inactive | 
14 | OB(O)O | inactive | 
15 | CCCCC(CC)CN1C(=O)C2C3C=CC(C3)C2C1=O (stereo not given) | inactive | 
16 | CCOC(=O)COc1cc(-n2ncc(C(F)(F)F)c(C)c2=O)c(F)cc1Cl | inactive | 
17 | O=C(O)c1ccccc1 | inactive | 
18 | O=C(Nc1ccc([N+](=O)[O-])cc1Cl)c1cc(Cl)ccc1O | inactive | 
19 | CCOC(=O)C(C)Oc1ccc(Oc2nc3ccc(Cl)cc3o2)cc1 (stereo not given) | inactive | 

Row | SMILES | outcome | AC50
20 | CCOC(=O)NCCOc1ccc(Oc2ccccc2)cc1 | inactive | 
21 | N[C@@H](Cc1cc(I)c(Oc2ccc(O)c(I)c2)c(I)c1)C(=O)O |  | 16 µM (active)
22 | O=C(c1ccccc1)C1CCCCC1 |  | 33.3 µM (active)
23 | CCC(O)=C1C(=O)CC(C(=O)O)CC1=O (stereo not given) | inactive | 
24 | CCSC(=O)N(CC(C)C)CC(C)C | inactive | 
25 | COC(=O)c1ccc(I)cc1S(=O)(=O)NC(=O)Nc1nc(C)nc(OC)n1 | inactive | 
26 | CCCOC(=O)NCCCN(C)C | inactive | 
27 | COC(=O)c1ccc(CNS(C)(=O)=O)cc1S(=O)(=O)NC(=O)Nc1nc(OC)cc(OC)n1 | inactive | 
28 | Cc1nn(C)c(Oc2ccccc2)c1C=NOCc1ccc(C(=O)OC(C)(C)C)cc1 | inactive | 
29 | CCNc1nc(N)nc(Cl)n1 | inactive | 
30 | CCCOC(=O)c1ccc(C(=O)OCCC)nc1 | inactive | 
31 | CC(=O)S[C@@H]1CC2=CC(=O)CC[C@]2(C)[C@H]2CC[C@@]3(C)[C@@H](CC[C@@]34CCC(=O)O4)[C@H]12 | inactive | 
32 | N#CSCSc1nc2ccccc2s1 | inactive | 5.25 µM (active)
33 | COc1c(Cl)ccc(Cl)c1C(=O)O | inactive | 
34 | CC(=O)[C@H]1CC[C@H]2[C@@H]3CCC4=CC(=O)CC[C@]4(C)[C@H]3CC[C@]12C | inactive | 
35 | C#CCOC(=O)[C@@H](C)Oc1ccc(Oc2ncc(Cl)cc2F)cc1 | inactive | 
36 | S=C([S-])NCCNC(=S)[S-].[Mn+2] | inactive | 
37 | CC1(C)C(C=C(Cl)Cl)C1C(=O)OCc1cccc(Oc2ccccc2)c1 (stereo not given) | inactive | 
38 | O=C(c1ccc(O)cc1O)c1ccc(O)cc1O | inactive | 
